# Laboratory results reported in ChEMBL document CHEMBL1157539, “Thousands of chemical starting points for antimalarial lead identification” (Nature, 2010).
# Tested on: Plasmodium falciparum
# Test: GSK_TCMDC: Inhibition of Plasmodium falciparum Dd2 in whole red blood cells, using parasite LDH activity as an index of growth. Test compounds present at 2uM
# Assay type: functional
row,Compound,Inhibition [%]
1,CCCc1cc(Cc2cnc(N)nc2N)cc2c1OC(C)C2C.Cl (centres undefined),0
2,CCCCCCN1CCCN(Cc2cccc(NC(=O)c3cc4ccccc4s3)c2)CC1.O=C(O)C(F)(F)F,53
3,Cc1ccc(C)c(CN2CCC(CNC(=O)c3cc4ccc5cccnc5c4[nH]3)CC2)c1,10
4,COc1ccc2nccc(NC(=O)C3(O)CCC(NCc4ncc5c(c4Cl)OCCO5)CC3)c2n1.Cl (centres undefined),59
5,Cc1cnc(NCCc2ccc(F)cc2)nc1NCCC(=O)Nc1ccccc1.O=C(O)C(F)(F)F,17
6,CCN(CCNC(=O)Nc1cc(C(F)(F)F)cc(C(F)(F)F)c1)c1cccc(C)c1,100
7,NC1=NC2(CCCCC2)N(OCCCCCCN2C(=O)c3ccccc3C2=O)C(N)=N1,16
8,CC1CCN(C(=O)CSc2nc(-c3ccc(C(C)C)cc3)no2)CC1,84
9,Cc1cccc2nc(-c3ccc(-c4cccc(CNCCCN5CCCC5=O)c4)s3)[nH]c12.O=C(O)C(F)(F)F,26
10,Cl.Fc1cc(Cl)ccc1Nc1ccnc2cc(-c3ccc(CN4CCNCC4)o3)ccc12,99
11,Cc1cc(-c2ccc3c(c2)CCN(CCC2CCC(NC(=O)/C=C/c4ccc(F)cc4)CC2)CC3)on1.Cl (centres undefined),47
12,Cc1cccc2nc(-c3ccc(-c4ccc(NC(=O)NCc5ccc(F)cc5)cc4)cc3)[nH]c12,99
13,CCC(CO)NCC(O)Cn1c2ccc(Br)cc2c2cc(Br)ccc21 (centres undefined),87
14,Cc1ccc(S(=O)(=O)N2CCCN(C(=O)c3cc(-c4ccccc4)[nH]n3)CC2)cc1,93
